These results are taken from PubChem BioAssay (Tox21).

A short description of experiment [1]: qHTS assay to test for compound auto fluorescence at 535 nm (green) in HEK293 cells (AID 720680). For orientation: Quantitative high-throughput screening tests each substance at several concentrations.
Experiment [2] in a line: qHTS assay to test for compound auto fluorescence at 460 nm (blue) in HEK293 cell free culture (AID 720681). The procedure, abridged:
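Blue fluorescence (Ex 405/Em 460 nm, triamterene-equivalent) was read immediately after pin transfer of compound or DMSO into medium (DMEM, 10% FBS) without cells.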

The nature of experiment [3]: qHTS assay to test for compound auto fluorescence at 535 nm (green) in HEK293 cell free culture (AID 720682). The procedure, abridged: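 Steps: dispense DMEM/10% FBS into empty wells; pin in compound or DMSO; measure fluorescence at 485/535 nm. Values are fluorescein equivalents.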
Experiment [4] in a line: qHTS assay to test for compound auto fluorescence at 590 nm (red) in HEK293 cell free culture (AID 720683). The procedure, abridged: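 Red-channel autofluorescence of compounds in culture medium (DMEM, 10% FBS), no cells, measured at 540/590 nm. Rose Bengal sodium is the reference fluorophore for equivalence.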
Experiment [5] in a line: qHTS assay to test for compound auto fluorescence at 590 nm (red) in HepG2 cell free culture (AID 720684). The procedure, abridged:
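Cell-free; medium MEM + 10% FBS; compound or DMSO added by pintool; read Ex 540/Em 590 nm; Rose Bengal sodium as red reference fluorophore.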

The nature of experiment [6]: qHTS assay to test for compound auto fluorescence at 460 nm (blue) in HepG2 cell free culture (AID 720685). The procedure, abridged:
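Cell-free plates of MEM plus 10% FBS received 23 nL compound or DMSO vehicle; blue-channel (405/460 nm) intensity scored against triamterene as reference fluorophore.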

Experiment [7] can be described thus: qHTS assay to test for compound auto fluorescence at 535 nm (green) in HepG2 cell free culture (AID 720686).
A short description of experiment [8]: qHTS assay to test for compound auto fluorescence at 460 nm (blue) in HepG2 cells (AID 720687). The procedure, abridged:
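Blue-channel autofluorescence (Ex/Em 405/460 nm, triamterene-equivalent) was measured after 1 hr compound exposure at 37 C, 5% CO2. Cells were HepG2, plated overnight at 37 C in MEM plus 10% FBS.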

A short description of experiment [9]: qHTS assay to identify small molecule antagonists of the glucocorticoid receptor (GR) signaling pathway - cell viability counter screen (AID 720693). Further: nearly all actives have a fitted effect of over 55% in size.
Experiment [10] is described as follows: qHTS assay for identifying genotoxic compounds that show differential cytotoxicity against isogenic chicken DT40 cell lines with known DNA damage response pathways - Rev3 mutant cell line (AID 743014). Further: nearly all actives have a fitted effect of over 55% in size. Further: potency means the concentration at half of the fitted maximal effect.
Experiment [11] is described as follows: qHTS assay for identifying genotoxic compounds that show differential cytotoxicity against isogenic chicken DT40 cell lines with known DNA damage response pathways - Rad54/Ku70 mutant cell line (AID 743015). Further: nearly all actives have a fitted effect of over 60% in size. Further: potency means the concentration at half of the fitted maximal effect.
A short description of experiment [12]: qHTS assay to identify small molecule antagonists of the androgen receptor (AR) signaling pathway - cell viability counter screen (AID 743033; further: nearly all actives have a fitted effect of over 45% in size).
A short description of experiment [13]: qHTS assay to identify small molecule antagonists of the androgen receptor (AR) signaling pathway using the MDA cell line - cell viability counter screen (AID 743041; further: nearly all actives have a fitted effect of over 45% in size). The procedure, abridged:
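Viability read by CellTiter-Fluor fluorescence in the same wells as the antagonist screen, added after 15.5 h of a 16 h, 37C exposure. Human breast carcinoma MDA-kb2 AR-luc cells, compounds co-dosed with agonist R1881.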

Experiment [14] can be described thus: qHTS assay for identifying genotoxic compounds that show differential cytotoxicity against isogenic chicken DT40 cell lines with known DNA damage response pathways - wild type cell line (AID 743012). Further: nearly all actives have a fitted effect of over 60% in size. Further: potency means the concentration at half of the fitted maximal effect. A digest of the protocol:
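Viability of DNA repair-proficient chicken DT40 cells was assessed by CellTiter-Glo luminescence following 40 h compound exposure at 37 C/5% CO2.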

Experiment [15] is described as follows: qHTS assay to identify small molecule antagonists of the thyroid receptor (TR) signaling pathway - cell viability counter screen (AID 743064). Further: nearly all actives have a fitted effect of over 50% in size. Further: potency means the concentration at half of the fitted maximal effect. The procedure, abridged:
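Plate GH3.TRE-Luc cells; incubate 4 h at 37 °C; add compound, then T3 to 1 nM final; incubate 23.5 h; add CellTiter-Fluor; incubate 30 min at 37 °C, 5% CO2; read fluorescence.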

Experiment [16] deals with Glucocorticoid receptor (Homo sapiens) (UniProt P04150). The experiment can be described thus: qHTS assay to identify small molecule agonists of the glucocorticoid receptor (GR) signaling pathway (AID 720691; active means well fitted activation curve with a large enough effect in the signal ratio in the repeat runs, not every such curve was filed as active; the % refers to the signal ratio). A digest of the protocol:
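Compounds in DMSO, alongside positive controls, were added to GR-bla HeLa reporter cells and incubated 18 h at 37 C; GRE-driven beta-lactamase was detected by fluorescence after 2 h with FRET substrate at room temperature.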

Experiment [17] shares this target. The experiment in a line: qHTS assay to identify small molecule antagonists of the glucocorticoid receptor (GR) signaling pathway (AID 720692; active means well fitted inhibition curve with a large enough effect in the signal ratio in the repeat runs, not every such curve was filed as active; the % refers to the signal ratio). The procedure, abridged:
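In a 1536-well cell format, compounds were added 4 h after seeding GR-bla HeLa cells, together with dexamethasone at 5 nM final; reporter activity was measured by FRET-substrate fluorescence following 18 h at 37 C.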

The target of experiment [18] is Androgen receptor (Homo sapiens) (UniProt P10275). The experiment can be described thus: qHTS assay to identify small molecule agonists of the androgen receptor (AR) signaling pathway using the MDA cell line (AID 743040; further: nearly all actives have a fitted effect of over 20% in size). The procedure, abridged: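 Luciferase agonist assay: 16 h compound exposure at 37C without CO2 in MDA-kb2 AR-luc cells, whose MMTV promoter responds to both AR and GR. Luminescence measured after 30 min room-temperature incubation with ONE-Glo.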

For experiment [19] the target is unchanged. The experiment can be described thus: qHTS assay to identify small molecule antagonists of the androgen receptor (AR) signaling pathway using the MDA cell line (AID 743042; further: nearly all actives have a fitted effect of over 55% in size). The procedure, abridged:
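Antagonist mode: compounds plus R1881 agonist added to MDA-kb2 AR-luc cells, incubated 16 h at 37C. Luciferase reporter luminescence quantified, with multiplexed CellTiter-Fluor readout for cell viability.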

A number with no mark means an inactive call. Inconclusive results are not listed. Calls of active or inactive are those of the source. Unless noted, the call rests on the fitted dose curve; in most records, active means well fitted curve in the direction sought with a large enough effect in the repeat runs; inconclusive means weak or mixed curves; inactive means no such curve, though single readings can be large; an effect the other way counts as inactive or inconclusive.

Chain of Glucocorticoid receptor (Homo sapiens) (P04150 whole entry, looked up): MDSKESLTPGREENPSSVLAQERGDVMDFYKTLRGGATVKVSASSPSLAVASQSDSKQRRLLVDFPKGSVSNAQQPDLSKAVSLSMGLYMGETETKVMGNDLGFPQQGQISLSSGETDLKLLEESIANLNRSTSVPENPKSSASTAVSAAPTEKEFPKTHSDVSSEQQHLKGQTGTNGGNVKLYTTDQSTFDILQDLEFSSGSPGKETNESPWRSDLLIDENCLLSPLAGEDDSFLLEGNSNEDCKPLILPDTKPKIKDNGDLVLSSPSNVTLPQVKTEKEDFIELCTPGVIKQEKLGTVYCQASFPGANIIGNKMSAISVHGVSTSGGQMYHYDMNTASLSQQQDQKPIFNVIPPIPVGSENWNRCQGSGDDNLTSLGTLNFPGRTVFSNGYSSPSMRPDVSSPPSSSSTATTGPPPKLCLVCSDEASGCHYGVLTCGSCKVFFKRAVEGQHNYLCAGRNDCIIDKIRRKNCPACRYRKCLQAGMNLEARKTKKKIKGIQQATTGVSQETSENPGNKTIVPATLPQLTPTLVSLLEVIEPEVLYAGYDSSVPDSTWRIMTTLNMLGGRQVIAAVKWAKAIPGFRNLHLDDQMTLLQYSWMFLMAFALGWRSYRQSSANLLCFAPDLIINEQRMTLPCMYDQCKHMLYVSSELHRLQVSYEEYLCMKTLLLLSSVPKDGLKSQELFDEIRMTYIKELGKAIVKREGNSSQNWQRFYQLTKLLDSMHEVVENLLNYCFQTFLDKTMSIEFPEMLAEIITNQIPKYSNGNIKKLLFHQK
Chain of Androgen receptor (Homo sapiens) (P10275 whole entry, looked up): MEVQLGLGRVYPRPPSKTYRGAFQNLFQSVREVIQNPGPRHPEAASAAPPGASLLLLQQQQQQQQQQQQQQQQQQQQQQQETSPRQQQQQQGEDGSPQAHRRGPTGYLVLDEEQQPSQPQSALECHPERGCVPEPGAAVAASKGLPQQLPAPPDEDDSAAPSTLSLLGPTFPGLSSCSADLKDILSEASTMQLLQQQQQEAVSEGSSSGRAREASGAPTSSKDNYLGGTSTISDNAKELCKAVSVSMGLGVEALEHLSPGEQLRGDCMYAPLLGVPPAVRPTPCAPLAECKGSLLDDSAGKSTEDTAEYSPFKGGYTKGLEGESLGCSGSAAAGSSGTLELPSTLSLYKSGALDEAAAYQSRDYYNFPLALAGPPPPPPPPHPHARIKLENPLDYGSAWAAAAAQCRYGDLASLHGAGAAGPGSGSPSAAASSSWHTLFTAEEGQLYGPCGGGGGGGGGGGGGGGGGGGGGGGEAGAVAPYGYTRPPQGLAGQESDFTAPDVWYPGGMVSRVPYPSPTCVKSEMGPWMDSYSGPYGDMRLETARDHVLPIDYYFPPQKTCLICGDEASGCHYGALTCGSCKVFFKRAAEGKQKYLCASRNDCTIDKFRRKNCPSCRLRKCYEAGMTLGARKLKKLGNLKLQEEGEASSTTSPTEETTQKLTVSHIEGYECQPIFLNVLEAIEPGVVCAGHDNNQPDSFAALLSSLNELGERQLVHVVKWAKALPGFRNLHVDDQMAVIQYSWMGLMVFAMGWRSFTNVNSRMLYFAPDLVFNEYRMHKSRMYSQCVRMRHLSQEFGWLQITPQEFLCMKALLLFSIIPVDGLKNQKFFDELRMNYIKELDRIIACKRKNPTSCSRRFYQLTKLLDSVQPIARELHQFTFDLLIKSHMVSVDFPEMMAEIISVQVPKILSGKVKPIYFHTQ

In the case of `CCCCCCCCS`, the result in experiment [1], in experiment [3], in experiment [4], in experiment [5], in experiment [6] and in [7] was inactive. Moreover, in experiment [8], the outcome was inactive. Moreover, the Potency result in experiment [2], in [9], in experiment [10], in experiment [11], in [12] and in experiment [13] was “inactive” throughout.
Regarding `Oc1ccc(CCNCCCCCCNCCc2ccccc2)cc1O`, the result in experiment [1], in experiment [3], in experiment [4], in experiment [5], in experiment [6] and in [7] was inactive. Besides, the molecule was called inactive in experiment [8]. Besides, the Potency entry in [2], in experiment [9], in experiment [12] and in experiment [13] was “inactive” in each case. The Potency in experiment [14] is 13.3 µM (active); in [10], 29.8 µM (active); in experiment [11] it was 26.6 µM (active); in experiment [15], 29.8 µM (active).
As to `C[C@H]1C[C@H]2[C@@H]3CCC4=CC(=O)C=C[C@]4(C)[C@@]3(F)[C@@H](O)C[C@]2(C)[C@@]1(O)C(=O)COP(=O)(O)O`, the result in experiment [1], in [3], in experiment [4], in experiment [5], in experiment [6] and in experiment [7] was inactive. Moreover, in [8], the call was inactive. In addition, the Potency entry in experiment [2], in experiment [9], in experiment [14], in experiment [10], in experiment [11] and in experiment [12] was “inactive” each time. For the same molecule, in [13], the Potency entry was “inactive”.
For `Cc1cc(N)n(-c2ccccc2)n1`, the molecule was classed as inactive in experiment [1], in experiment [3], in experiment [4], in experiment [5], in [6] and in experiment [7]. Further, the result in [8] was inactive. For the same molecule, the Potency entry in experiment [2], in experiment [9], in [14], in experiment [11], in experiment [12] and in experiment [13] was “inactive” throughout. Further, the Potency result in [15] is “inactive”.
`CO[C@@H]1[C@@H](O[C@@H]2O[C@H](C)[C@@H](O[C@H]3C[C@@](C)(O)[C@@H](O)[C@H](C)O3)[C@H](N(C)C)[C@H]2O)[C@@H](CC=O)C[C@@H](C)[C@@H](O[C@@H]2CC[C@H](N(C)C)[C@@H](C)O2)/C=C/C=C/C[C@@H](C)OC(=O)C[C@H]1OC(C)=O`: the molecule was classed as inactive in [1], in [3], in [4], in [5], in experiment [6] and in experiment [7]. The molecule was called inactive in [8]. The Potency entry in experiment [2], in experiment [9] and in experiment [13] was “inactive” in each case. Moreover, the Potency in experiment [14] was 8.41 µM (active); in [10] it was 6.68 µM (active); in experiment [11], 7.5 µM (active); in [15] it was 26.6 µM (active).
Turning to `CCCc1ccc(OC)cc1`, the result in [1], in experiment [3], in [4], in [5], in experiment [6] and in [7] was inactive. For the same molecule, the call in experiment [8] and in experiment [18] was inactive. In addition, the Potency result in experiment [16], in experiment [17], in experiment [9], in [14], in experiment [11] and in [12] was “inactive” throughout. Also, the Potency result in [13] and in [19] was “inactive” in each case.
With `Cc1nc2sccn2c(=O)c1CCN1CCC(=C(c2ccc(F)cc2)c2ccc(F)cc2)CC1`, the molecule was classed as inactive in experiment [1], in experiment [3], in experiment [4], in experiment [5], in experiment [6] and in [7]. In experiment [8], the call was inactive. Further, the Potency result in experiment [9] is “inactive”. In addition, the Potency in [14] is 7.5 µM (active); in [10], 13.3 µM (active); in [11], 13.3 µM (active); in experiment [15] it was 29.8 µM (active).
For the molecule `CCCCCCCCCCCCSC#N`, the call in experiment [1], in experiment [3], in [4], in experiment [5], in experiment [6] and in experiment [7] was inactive. Besides, the outcome in experiment [8] was inactive. In addition, the Potency entry in experiment [9], in experiment [14], in experiment [10], in experiment [11], in [12] and in experiment [13] was “inactive” each time. Moreover, in experiment [15], the Potency entry is “inactive”.
Consider `C[C@H](CN1CCCC1)C(=O)c1ccc(C(F)(F)F)cc1`, for which the call in [1], in experiment [3], in experiment [4], in experiment [5], in experiment [6] and in experiment [7] was inactive. Moreover, the call in experiment [8] was inactive. Further, the Potency result in experiment [16], in experiment [17], in experiment [12], in experiment [13] and in [15] was “inactive” each time. For the same molecule, the Potency in experiment [14] is 6.68 µM (active); in experiment [10], 10.6 µM (active); in experiment [11] it was 8.41 µM (active).
For the molecule `c1ccc(CCNc2nc(-c3ccccc3)cs2)cc1`, the call in experiment [1], in experiment [3], in experiment [4], in experiment [5], in [6] and in [7] was inactive. Moreover, in experiment [8], the call was inactive. The Potency entry in experiment [9], in [13] and in [15] was “inactive” throughout. For the same molecule, the Potency in experiment [14] was 29.8 µM (active); in experiment [10] it was 29.8 µM (active); in [11], 33.5 µM (active).
Consider `Cc1c(Cl)cccc1Nc1ccccc1C(=O)O`, for which the call in experiment [1], in experiment [3], in experiment [4], in [5], in experiment [6] and in [7] was inactive. Moreover, the result in [8] was inactive. Also, the Potency result in [9], in experiment [10] and in [13] was “inactive” in each case.
Regarding `CCCCOC(=O)C(C)Oc1ccc(Oc2ccc(C(F)(F)F)cn2)cc1` (stereo not drawn), the result in experiment [1], in experiment [3], in experiment [4], in [5], in experiment [6] and in [7] was inactive. Further, the molecule was classed as inactive in experiment [8]. Moreover, the Potency result in experiment [16], in experiment [9], in [13] and in experiment [15] was “inactive” in each case.
`SCCOCCOCCS`: the result in experiment [1], in [3], in [4], in experiment [5], in experiment [6] and in experiment [7] was inactive. The outcome in experiment [8] was inactive. Further, the Potency entry in [16], in experiment [17], in experiment [9], in experiment [14], in experiment [10] and in experiment [11] was “inactive” each time. For the same molecule, the Potency result in experiment [12], in experiment [13] and in experiment [15] was “inactive” in each case.
Consider `CCOC(OCC)OCC`, for which the result in [1], in experiment [3], in experiment [4], in experiment [5], in experiment [6] and in [7] was inactive. For the same molecule, the molecule was classed as inactive in experiment [8]. For the same molecule, the Potency result in [16], in [17], in experiment [9], in experiment [14], in [10] and in [11] was “inactive” in each case. Moreover, the Potency entry in [12], in experiment [13] and in experiment [15] was “inactive” in each case.
